Data reported in PubChem BioAssay (Tox21).
Results filed as inconclusive are left out. Calls of active or inactive are those of the source. Unless noted, the call rests on the fitted dose curve; in most records, active means well fitted curve in the direction sought with a large enough effect in the repeat runs; inconclusive means weak or mixed curves; inactive means no such curve, though single readings can be large; an effect the other way counts as inactive or inconclusive.

Experiments:
[1] = qHTS assay to identify small molecule agonists of the peroxisome proliferator-activated receptor delta (PPARd) signaling pathway - cell viability counter screen (AID 743211); further: nearly all actives have a fitted effect of over 55% in size
Method in brief: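 Tox21 library compounds, delivered in DMSO, were incubated 17 h with PPARd-bla HEK293H cells; cytotoxicity was taken from CellTiter-Glo luminescence read 30 min after reagent addition.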

[2] = target: Peroxisome proliferator-activated receptor delta (Homo sapiens) (UniProt Q03181); assay: qHTS assay to identify small molecule agonists of the peroxisome proliferator-activated receptor delta (PPARd) signaling pathway (AID 743212; calls by dose curve)
Method in brief: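 GeneBLAzer PPARd UAS-bla HEK293H cells (beta-lactamase reporter under UAS control), plated and rested 5 h at 37 C, then exposed to compounds in DMSO at 37 C; LiveBLAzer B/G FRET substrate added, 2 h room temperature, fluorescence read.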

[3] = target: Peroxisome proliferator-activated receptor delta (Homo sapiens) (UniProt Q03181); assay: qHTS assay to identify small molecule antagonists of the peroxisome proliferator-activated receptor delta (PPARd) signaling pathway (AID 743215; active means well fitted inhibition curve with a large enough effect in the signal ratio in the repeat runs, not every such curve was filed as active; the % refers to the signal ratio;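 further: cells stimulated with agonist L165041 at 300 nM final during compound exposure; series mostly up to about 62 µM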)
Method in brief: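 PPARd UAS-bla HEK293H cells were pre-incubated 5 h at 37 C, then given test compounds in DMSO plus agonist L165041 (300 nM final). After 17 h at 37 C, beta-lactamase FRET substrate was added; fluorescence read after 2 h at room temperature.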

[4] = target: Bile acid receptor (Homo sapiens) (UniProt Q96RI1); assay: qHTS assay to identify small molecule antagonists of the farnesoid-X-receptor (FXR) signaling pathway (AID 743217; active means well fitted inhibition curve with a large enough effect in the signal ratio in the repeat runs, not every such curve was filed as active; the % refers to the signal ratio; further: potency means the concentration at half of the fitted maximal effect)
Method in brief: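 FXR-UAS-bla HEK 293T cells pre-incubated 5 h at 37 °C, then exposed to compounds with chenodeoxycholic acid (50 uM final) for 16 h at 37 °C. Beta-lactamase reporter read by LiveBLAzer B/G FRET substrate fluorescence after 2 h at room temperature.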

[5] = qHTS assay to identify small molecule agonists of the farnesoid-X-receptor (FXR) signaling pathway - cell viability counter screen (AID 743218); further: nearly all actives have a fitted effect of over 45% in size
Method in brief: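 FXR-UAS-bla HEK 293T cells, plated 5 h at 37 C, were exposed to compounds for 16 h at 37 C. CellTiter-Glo was then added to the same wells as the bla readout; luminescence read after 30 min at room temperature.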

[6] = qHTS assay to identify small molecule antagonists of the farnesoid-X-receptor (FXR) signaling pathway - cell viability counter screen (AID 743221; active means well fitted cell-killing curve with a large enough effect in the repeat runs, not every such curve was filed as active; further: nearly all actives have a fitted effect of over 50% in size)
Method in brief: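 Cytotoxicity is taken from ATP luminescence (CellTiter-Glo, 30 min, room temperature) in FXR-bla HEK 293T cells previously incubated 16 h at 37 C with compound and chenodeoxycholic acid at 50 uM final.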

[7] = target: Vitamin D3 receptor (Homo sapiens) (UniProt P11473); assay: qHTS assay to identify small molecule agonists of the vitamin D receptor (VDR) signaling pathway (AID 743222; calls by dose curve)
Method in brief: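 VDR-bla cells were plated 4 h at 37C/5% CO2, then exposed to compounds in DMSO for 16 h. After LiveBLAzer B/G FRET substrate addition and 2 h at room temperature, beta-lactamase reporter fluorescence was read.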

[8] = target: Vitamin D3 receptor (Homo sapiens) (UniProt P11473); assay: qHTS assay to identify small molecule antagonists of the vitamin D receptor (VDR) signaling pathway (AID 743223; active means well fitted inhibition curve with a large enough effect in the signal ratio in the repeat runs, not every such curve was filed as active; the % refers to the signal ratio)
Method in brief: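 Quantitative HTS in VDR-bla reporter cells stimulated with 1alpha,25-dihydroxyvitamin D3, 3 nM final. Compound exposure 16 h, 37C, 5% CO2. Read-out: beta-lactamase FRET substrate fluorescence, 2 h RT.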

[9] = qHTS assay to identify small molecule antagonists of the peroxisome proliferator-activated receptor delta (PPARd) signaling pathway - cell viability counter screen (AID 743213); further: nearly all actives have a fitted effect of over 50% in size
Method in brief: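 Same-well viability: cells pre-incubated 5 h, dosed with compound plus 300 nM L165041, kept 17 h at 37 C, FRET substrate 2 h RT, then CellTiter-Glo 30 min RT and luminescence.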

[10] = target: Bile acid receptor (Homo sapiens) (UniProt Q96RI1); assay: qHTS assay to identify small molecule agonists of the farnesoid-X-receptor (FXR) signaling pathway (AID 743220; active means well fitted activation curve with a large enough effect in the signal ratio in the repeat runs, not every such curve was filed as active; the % refers to the signal ratio)
Method in brief: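 Beta-lactamase reporter under UAS control in GeneBLAzer FXR HEK 293T cells (5000/well) measured with LiveBLAzer FRET substrate after 2 h at room temperature. Compound exposure lasted 16 h at 37C.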

Measured: Potency

Vitamin D3 receptor (Homo sapiens), sequence (P11473 whole entry, looked up): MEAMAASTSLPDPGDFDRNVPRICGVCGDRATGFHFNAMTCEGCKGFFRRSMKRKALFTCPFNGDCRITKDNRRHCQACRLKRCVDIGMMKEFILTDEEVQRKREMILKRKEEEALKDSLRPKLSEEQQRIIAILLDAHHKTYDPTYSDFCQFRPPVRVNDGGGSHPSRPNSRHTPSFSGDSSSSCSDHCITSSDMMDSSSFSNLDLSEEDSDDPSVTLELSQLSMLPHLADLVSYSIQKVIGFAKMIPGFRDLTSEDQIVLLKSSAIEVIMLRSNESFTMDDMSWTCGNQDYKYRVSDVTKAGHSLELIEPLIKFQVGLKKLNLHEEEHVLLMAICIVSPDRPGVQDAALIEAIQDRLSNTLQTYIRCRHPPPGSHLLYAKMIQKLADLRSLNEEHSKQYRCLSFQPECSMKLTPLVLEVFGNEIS
Bile acid receptor (Homo sapiens), sequence (Q96RI1 whole entry, looked up): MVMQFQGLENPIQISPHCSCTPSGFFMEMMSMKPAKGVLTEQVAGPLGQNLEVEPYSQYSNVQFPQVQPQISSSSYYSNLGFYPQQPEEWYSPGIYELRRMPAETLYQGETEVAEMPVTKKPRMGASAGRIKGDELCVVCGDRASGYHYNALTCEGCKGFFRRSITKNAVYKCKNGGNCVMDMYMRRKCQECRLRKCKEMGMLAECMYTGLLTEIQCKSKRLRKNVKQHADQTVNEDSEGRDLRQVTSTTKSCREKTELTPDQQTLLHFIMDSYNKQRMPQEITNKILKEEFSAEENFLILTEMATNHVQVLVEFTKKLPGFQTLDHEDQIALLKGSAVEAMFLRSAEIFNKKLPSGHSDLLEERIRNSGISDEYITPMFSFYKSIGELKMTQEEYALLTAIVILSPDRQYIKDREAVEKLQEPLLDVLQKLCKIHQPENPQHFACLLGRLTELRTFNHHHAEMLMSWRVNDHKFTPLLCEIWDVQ
Peroxisome proliferator-activated receptor delta (Homo sapiens), sequence (Q03181 whole entry, looked up): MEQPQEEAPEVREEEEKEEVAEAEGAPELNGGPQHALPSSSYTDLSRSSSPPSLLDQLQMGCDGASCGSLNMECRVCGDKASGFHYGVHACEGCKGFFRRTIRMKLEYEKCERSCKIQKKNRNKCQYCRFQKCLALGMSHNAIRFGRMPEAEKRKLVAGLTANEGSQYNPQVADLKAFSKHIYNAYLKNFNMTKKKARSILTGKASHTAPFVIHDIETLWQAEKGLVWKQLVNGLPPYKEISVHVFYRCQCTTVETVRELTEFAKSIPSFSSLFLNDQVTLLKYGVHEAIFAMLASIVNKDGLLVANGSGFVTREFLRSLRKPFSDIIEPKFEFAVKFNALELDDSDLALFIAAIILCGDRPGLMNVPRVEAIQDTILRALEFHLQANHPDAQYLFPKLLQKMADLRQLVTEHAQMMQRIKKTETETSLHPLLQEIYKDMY

O=C(O)c1ccc(Cl)cc1Cl
not listed: [9] | [10]
inactive: all other assays above

CC(C)N(c1ccccc1)C(C)C
inactive: [1] | [2] | [9] | [3] | [5] | [7]

CC(C)OC(=O)CCCCC(=O)OC(C)C
active: [4] 24.6 µM
not listed: [3] | [10]
inactive: all other assays above

CC(C)(C)NC(N)=O
not listed: [4] | [5] | [10]
inactive: all other assays above

ClCCCl
inactive: [1] | [2] | [9] | [3] | [7]

Cc1ccc(S(=O)(=O)O)c(C)c1
not listed: [4] | [10]
inactive: all other assays above

CCCCN
inactive: [1] | [2] | [9] | [6] | [7]

O=C1CC(c2ccc(Cl)cc2)CC(=O)N1
not listed: [9]
inactive: all other assays above

CCCCC(CC)COCCO (stereo unspecified)
not listed: [4] | [5] | [10]
inactive: all other assays above

CNS(=O)(=O)CCc1ccc2[nH]cc(C3CCN(C)CC3)c2c1
not listed: [4] | [10]
inactive: all other assays above

Cc1cc(NC(=O)C2=C(O)c3ccccc3S(=O)(=O)N2C)no1
inactive: [1] | [2] | [9] | [3] | [6] | [7]

CC(C)C[C@H](NC(=O)CNC(=O)[C@H](Cc1ccc(O)cc1)NC(=O)[C@H](CO)NC(=O)[C@H](Cc1c[nH]c2ccccc12)NC(=O)[C@H](Cc1cnc[nH]1)NC(=O)[C@@H]1CCC(=O)N1)C(=O)N[C@@H](CCCN=C(N)N)C(=O)N1CCC[C@H]1C(=O)NCC(N)=O (stereo in doubt)
inactive: [1] | [2] | [9] | [4] | [6] | [7]

COc1cc(N)ccc1C
not listed: [6] | [9] | [10]
inactive: all other assays above

Cc1ccccc1OCC(O)CO (stereo unspecified)
not listed: [4] | [7] | [10]
inactive: all other assays above

CCOCCOCCOCC
inactive: [1] | [2] | [9] | [5] | [6] | [7]

COc1cc(NS(=O)(=O)c2ccc(N)cc2)nc(OC)n1
not listed: [4] | [6] | [10]
inactive: all other assays above

CN(C)c1ccc(C=O)cc1
not listed: [8] | [9] | [10]
inactive: all other assays above

CCCCCCOC(=O)CC
not listed: [3] | [10]
inactive: all other assays above

O=C(O)c1cc(Br)c(O)c(Br)c1
not listed: [3] | [6] | [10]
inactive: all other assays above

Oc1ccccc1-c1nnco1
not listed: [3] | [4] | [10]
inactive: all other assays above

CC(=C(CCOC(=O)C(C)C)SSC(CCOC(=O)C(C)C)=C(C)N(C=O)Cc1cnc(C)nc1N)N(C=O)Cc1cnc(C)nc1N
inactive: [1] | [2] | [3] | [4] | [5] | [7]

NS(=O)(=O)c1ccc(NC(=O)CCC(=O)O)cc1
inactive: [1] | [2] | [9] | [4] | [5] | [7]

O=C1c2ccccc2C(=O)c2cc(S(=O)(=O)O)ccc21
not listed: [4] | [10]
inactive: all other assays above

Nc1ccc([N+](=O)[O-])c(N)c1
not listed: [4] | [5] | [10]
inactive: all other assays above

O=S(=O)(O)c1ccc2cc(O)c(S(=O)(=O)O)cc2c1
not listed: [4] | [10]
inactive: all other assays above

Cc1ccc2ccc(Cl)cc2n1
not listed: [4] | [10]
inactive: all other assays above

NCCS
not listed: [9] | [10]
inactive: all other assays above

CC(=O)Nc1ccc(S(=O)(=O)Cl)cc1
not listed: [4] | [6] | [10]
inactive: all other assays above

CCCCCCCCCCl
inactive: [1] | [9] | [4] | [5] | [10] | [7]

COCCOC(=O)C1=C(C)NC(C)=C(C(=O)OC(C)C)C1c1cccc([N+](=O)[O-])c1 (stereo unspecified)
inactive: [1] | [2] | [3] | [5] | [8]

Nc1cccc(O)c1
not listed: [2] | [4]
inactive: all other assays above

O=C1CCCC(=O)O1
inactive: [1] | [2] | [5] | [6] | [7]
